# Source: PubChem (National Center for Advancing Translational Sciences (NCATS))
# SW480 rereplic: A quantitative high throughput screen for small molecules that induce DNA re-replication in SW480 colon adenocarcinoma cells | SW480 DNA re-replication, Hoechst DNA content imaging, 48 h | Potency, µM (highest dose often 46.1 µM), for inactives: at the highest dose re-replication activation, actives largely listed as activators | actives 1.8% (n = 340,000) | AID 624297, 2012; note: % of control where 0% means no effect; nearly all actives have a fitted effect of over 55% in size
#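 Treated cells incubate 48 hr (37 C, 5% CO2), are stained 40 min with Hoechst, and nuclear fluorescence is enumerated; a rise in nuclei with high DNA signal marks re-replication.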
# HT1080NT lethal: qHTS for induction of synthetic lethality in tumor cells producing 2HG: qHTS for the HT-1080-NT fibrosarcoma cell line | AID 686970, 2013 | Potency, µM (series often up to 46.1 µM), without a hit: at the top dose activity, negative = less viability, most hits filed as cytotoxic | HT-1080-NT fibrosarcoma viability, CellTiter-Glo ATP luminescence, 48 h | actives 1.6% (n = 360,000);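 note: NT is the 2HG producing partner of a matched IDH1 knockdown line; 0% = DMSO-treated cells and -100% = media-only wells without cells; nearly all actives have a fitted effect of over 55% in size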
#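 HT-1080-NT fibrosarcoma cells (2HG-overproducing), 750 cells/well in RPMI with 5% FBS, dosed after 2 h and incubated 48 h at 37C. CellTiter-Glo luminescence normalized to DMSO and no-cell wells; concentration-response curves fitted and classed.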
# KB-V1 MDR tox: qHTS assay for MDR1-selective chemotherapeutics: Primary screen using the drug-selected MDR subline cells KB-V1; KB-V1 MDR cells viability, CellTiter-Glo, 72 h; AID 1347076, 2019; actives 3.4% (n = 400,000); Potency, µM (highest dose often 46.1 µM), usual class: cytotoxic; note: % is set by controls: 0 for no effect and ±100 for the full control effect; nearly all actives have a fitted effect of over 60% in size
#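 Compound-treated KB-V1 multidrug-resistant cells, 72 h, 37 degrees C; viability by CellTiter-Glo. Fitted qHTS curves give the values.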
# HT1080 IDH1KD tx: qHTS for induction of synthetic lethality in tumor cells producing 2HG: qHTS for the HT-1080-IDH1KD cell line; actives 2% (n = 360,000); Potency, µM (doses to about 46.1 µM), for inactives: top-dose activity, negative = toxicity, usual class: cytotoxic; HT-1080 IDH1 knockdown viability, ATP luminescence, 48 h;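 note: 0% = DMSO wells and -100% = cell-free medium wells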
#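 % activity derives from luminescence (CellTiter-Glo), normalised to DMSO and no-cell wells. HT-1080-IDH1KD cells, 750/well, had 48 h compound exposure at 37 °C.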
# MCF10A rereplic: A quantitative high throughput screen for small molecules that induce DNA re-replication in MCF 10a normal breast cells | MCF 10A DNA re-replication, Hoechst nuclear intensity, 48 h | Potency, µM (highest dose often 46.1 µM), without a hit: at the highest dose activity, positive = re-replication, most hits filed as activators | AID 624296, 2012 | actives 2.9% (n = 350,000); note: % of control where 0% means no effect; nearly all actives have a fitted effect of over 50% in size
# KB-3-1 cytotox: qHTS assay for MDR1-selective chemotherapeutics: Primary screen using the parental adenocarcinoma cell KB-3-1; KB-3-1 viability, CellTiter-Glo ATP luminescence, 72 h; Potency, µM (doses to about 46.1 µM), hits mostly cytotoxic; actives 1.4% (n = 400,000); AID 1347075, 2019; note: % is set by controls: 0 for no effect and ±100 for the full control effect; nearly all actives have a fitted effect of over 60% in size
#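 Using CellTiter-Glo luminescence, growth of non-resistant KB-3-1 adenocarcinoma cells is assessed 72 h after pin-tool compound addition at 37 °C. Normalized responses across the concentration series yield fitted curves.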
# Numbers without * were called inactive; i = inactive; ? = inconclusive; . = no result given; [ ] = another dose, or the depositor's remark. Hits are enriched below; roughly 7.9% of the tested compounds scored in any of these assays. Calls come from the whole dose curve; as a rule, active = well fitted curve in the direction sought with a large enough effect; inconclusive = small, poorly fitted or top-dose-only effect, or another doubt; inactive = no such curve, though single readings can be large; an effect the other way counts as inactive or inconclusive. Potency is the fitted concentration of half-maximal effect.
SMILES,SW480 rereplic,HT1080NT lethal,KB-V1 MDR tox,HT1080 IDH1KD tx,MCF10A rereplic,KB-3-1 cytotox
CCN1CCN(C(=O)/C=C/c2ccc(C)o2)CC1,69%,15%,?,8%,-64%,i
CCC(=O)N(CCC(c1ccco1)c1ccccc1OC)Cc1cccs1 (configuration not stated),-2%,-1%,?,-23%,?,i
CCCN(c1ccc(C(C)C)cc1)S(=O)(=O)c1ccc2c(c1)CCN2C(=O)CC,.,.,i,.,.,i
Cc1ccc(CNC(=O)C2C3C=CC4(CN(Cc5cccnc5)C(=O)C24)O3)cc1 (configuration not stated),1%,15%,i,14%,-1%,i
COc1ccc(CNc2ncnc3cc(Cl)ccc23)cc1,-3%,-26%,21µM*,-28%,-4%,?
N=c1c(C(=O)NC2CCCCC2)cc2c(=O)n3ccccc3nc2n1Cc1cccnc1,15µM*,0%,i,-1%,?,i
CC(=O)C1=C(C)NC(SCC(N)=O)=C(C#N)C1c1cccnc1 (configuration not stated),-2%,2%,i,1%,21µM*,i
C[N+](C)(C)c1ccc(/C=C/c2ccnc3ccccc23)cc1,.,.,?,.,.,18µM*
O=C1CC(O)(C(F)F)Oc2ccc3ccccc3c21 (configuration not stated),-3%,-1%,i,0%,-7%,i
Cc1cc(=O)[nH]c(N/N=C/C2=C(N3CCOCC3)C(=C\c3ccc(Cl)cc3)/CC2)n1,1%,-28%,?,-28%,?,i
CCCCNC(=O)CCCn1c(=O)c2ccccc2n(Cc2cccc(Cl)c2)c1=O,.,.,i,.,.,i
Cc1cc(NC(=O)C(C)SCC(=O)Nc2nnc(CC(C)C)s2)no1 (configuration not stated),-8%,3%,?,13%,-3%,i
C=CCc1ccccc1OCC(O)CN1CCN(Cc2ccc3c(c2)OCO3)CC1 (configuration not stated),-2%,-19%,i,-24%,-188%[0.0737 µM],i
COc1ccc(CNC(N)=O)cc1,3%,2%,i,12%,-4%,i
O=C(Nc1nnc(-c2ccncc2)o1)c1ccc(Br)s1,?,-18%,?,?,?,21µM*
CC(=O)Nc1ccc(NC(=O)CN(c2ccc([N+](=O)[O-])cc2)S(=O)(=O)c2ccccc2)cc1,2%,-2%,i,0%,0%,i
COC(=O)c1ccc(NC(=O)c2nc(S(=O)(=O)Cc3ccccc3F)ncc2Cl)cc1,.,.,i,.,.,?
Cc1ccc(-c2cc(C(=O)N/N=C/C(Br)=C/c3ccccc3)n[nH]2)o1,15µM*,21µM*,?,21µM*,13µM*,i
Cn1c(=O)[nH]c(=O)c2c1nc(N1CCCCC1)n2CCSc1nc2ccccc2o1,-3%,-2%,i,10%,14%,i
CC(=O)Nc1ccc(S(=O)(=O)Nc2ccc(Nc3ccccc3)cc2)cc1,-7%,-3%,i,0%,15%,i
CCOC(=O)c1c(NC(=O)CC2Nc3ccccc3NC2=O)sc(C)c1C (configuration not stated),?,-5%,i,-10%,?,i
N#C/C(=C\c1ccccc1OCc1ccc(C(=O)O)cc1)C(=O)Nc1ccc(O)cc1,3%,-2%,i,0%,23µM*,i
Cc1cc(C)c2nc(N3CCCC(C(=O)NCc4cccc(Br)c4)C3)sc2c1 (configuration not stated),.,.,i,.,.,i
Cc1nnsc1-c1onc(C)c1C(=O)Nc1cc(Cl)cc(Cl)c1,-36%,?,16µM*,?,12%,i
COc1ccc(C)cc1NC(=O)CN(C)S(=O)(=O)c1cnc[nH]1,?,0%,i,0%,23µM*,i
SMILES,SW480 rereplic,HT1080NT lethal,KB-V1 MDR tox,HT1080 IDH1KD tx,MCF10A rereplic,KB-3-1 cytotox
O=C(NCCC1CCCCN1S(=O)(=O)c1ccc(Cl)cc1)C(=O)NCc1ccncc1 (configuration not stated),3%,3%,i,4%,-39%,i
COCCN(C(=O)CSc1nnc(-c2cccc(Cl)c2)n1N)c1c(N)n(CC(C)C)c(=O)[nH]c1=O,.,4%,i,2%,.,i
CCCc1c(C)c2cc(C)ccc2[nH]c1=O,-4%,3%,4.1µM*,0%,-3%,?
C/C(=N/OCC(=O)Nc1ccccc1)c1cccs1,-5%,18%,i,16%,-1%,i
Cc1noc(C)c1COC(=O)c1ccc(N(C)C)cc1,-10%,16%,4.1µM*,3%,0%,?
COc1cccc(-c2onc3ccc(C4(C)OCCO4)cc23)c1,16%,0%,i,-4%,18µM*,i
CC[C@H](C)[C@@H](C(=O)N1CCNCC1)n1cc([C@@H](N)CO)nn1,1%[9.22 µM],10%,i,11%,-2%,i
O=C(Cc1cccs1)Nn1c(Cc2cccs2)nc2ccccc2c1=O,-3%,-1%,21µM*,-3%,3%,i
CCN(Cc1ccc(OC)c(COC)c1)CC1CCCN(CCc2cccc(F)c2)C1 (configuration not stated),?,?,?,-18%,3.7µM*,i
O=[N+]([O-])c1ccc(Oc2cccc3cccnc23)c([N+](=O)[O-])c1,?,?,21µM*,23µM*,21µM*,i
Brc1ccc(-c2nc(N3CCN(c4ccccc4)CC3)c3ccccc3n2)cc1,.,.,i,.,.,i
CCOc1cc(NC(=O)c2cccs2)c(OCC)cc1NC(=O)c1ccccn1,?,?,i,21%,8.2µM*,i
CC(=O)c1ccc(Nc2cc(C)nc3ccccc23)cc1,18µM*,?,?,12µM*,?,?
CC(=O)c1ccc(Nc2c3c(nc4ccccc24)CCCC3)cc1,?,?,i,?,15µM*,?
Cc1ccc(-c2nnc3ccc(SCC(=O)N4CCc5ccccc54)nn23)cc1,18%,-7%,i,-1%,14%,i
CCc1nnc(NC(=O)C2CCCN2C(=O)Nc2ccc(C)cc2)s1 (configuration not stated),-22%,10%,i,9%,-6%,i
COc1cc(S(=O)(=O)Nc2cccc(C)c2)ccc1NC(=O)c1cccnc1,-59%,-2%,21µM*,-8%,?,?
